# Test results taken from PubChem BioAssay AID777 (Sanford-Burnham Center for Chemical Genomics, 2007).
# The campaign covered roughly 96,000 compounds. About 19,000 (20%) were called active.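 How the source made its calls: active means blocking of liver enzyme CYP2C9 beyond about 50% at 5 µM (limit read from the data); inactive means the rest.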 The list is a sample of the results.
# Biological target: Cytochrome P450 2C9 (Homo sapiens) (UniProt P11712)
# Assay: blockers of cytochrome P450 2C9 activity – biochemical, luminescence, ADME assay, primary screen (AID 777)
# Details: CYP2C9 Supersomes, luciferin-H conversion, at 5 µM, active compounds read high
# Sequence of Cytochrome P450 2C9 (Homo sapiens) (P11712 whole entry, looked up): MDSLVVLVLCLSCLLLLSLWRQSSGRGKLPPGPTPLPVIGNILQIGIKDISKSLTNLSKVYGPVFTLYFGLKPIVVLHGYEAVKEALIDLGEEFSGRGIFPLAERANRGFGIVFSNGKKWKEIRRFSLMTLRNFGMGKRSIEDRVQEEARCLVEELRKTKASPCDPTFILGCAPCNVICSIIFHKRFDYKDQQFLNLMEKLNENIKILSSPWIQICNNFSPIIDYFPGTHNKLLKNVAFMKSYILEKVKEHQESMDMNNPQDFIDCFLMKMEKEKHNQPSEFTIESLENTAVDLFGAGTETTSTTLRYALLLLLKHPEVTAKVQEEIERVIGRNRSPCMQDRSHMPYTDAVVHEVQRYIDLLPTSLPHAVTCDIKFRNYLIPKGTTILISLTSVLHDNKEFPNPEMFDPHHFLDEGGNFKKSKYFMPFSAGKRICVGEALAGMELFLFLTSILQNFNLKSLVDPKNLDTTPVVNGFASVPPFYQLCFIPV
row,Compound,inhibition
1,CCC1CCCCN1CCNC(=O)c1[nH]c(C)c(C(C)=O)c1C (stereo not drawn),9.6% (inactive)
2,Cc1ccc(C)c(NC(=O)c2ccc(OC(=O)c3ccco3)cc2)c1,-24% (inactive)
3,CCCSc1nc(NCc2ccco2)c2c3c(sc2n1)COC(C)(CC)C3 (stereo not drawn),45.6% (inactive)
4,COc1ccc(C)cc1NC(=O)CCS(=O)(=O)c1cccc2nonc12,34.9% (inactive)
5,Cc1n[nH]c(=O)n1-c1ccc(Oc2ccccc2)cc1,0.7% (inactive)
6,c1cnc(NC2C3CC4CC(C3)CC2C4)nc1 (stereo not drawn),25.9% (inactive)
7,CCOc1cccc(C(=O)Nc2cccnc2)c1,4.7% (inactive)
8,O=c1c2ccccc2oc2nc3n(c(=O)c12)CCCS3,-21.3% (inactive)
9,Cc1noc(C)c1COC(=O)Cn1c(C)nc2ccccc21,10.7% (inactive)
10,COc1cc(OC)cc(C(=O)NC(=S)N2CCN(c3ccc(C(F)(F)F)cc3[N+](=O)[O-])CC2)c1,13.9% (inactive)
11,COc1ccc(-c2cc3n(n2)CCc2nc4ccccc4n2-3)cc1,-8.6% (inactive)
12,Cc1cccc(N=C2NC(=O)CS2)c1C,21.1% (inactive)
13,CS(=O)(=O)Nc1ccc(C(=O)N2CCCC2)cc1,17.2% (inactive)
14,COc1ccc(-c2oc3ncn(Cc4ccco4)c(=N)c3c2-c2ccc(OC)cc2)cc1,27.6% (inactive)
15,COC(=O)Cn1c2ccc(C)cc2c2nc(C)sc21,22.4% (inactive)
16,CC(C)[C@H](NC(=O)Nc1ccc(S(N)(=O)=O)cc1)C(=O)O,-7.3% (inactive)
17,Cc1cccc(S(=O)(=O)CC(=O)Nc2nc(-c3ccccc3)cs2)c1,91.4% (active)
18,CCC1CCCCN1CCCNC(=O)C1CCC(Cn2c(=O)[nH]c3ccccc3c2=O)CC1 (stereo not drawn),1.7% (inactive)
19,COc1ccc(CN(Cc2ccco2)S(=O)(=O)c2ccc(S(=O)(=O)N3CCCC3)cc2)cc1,39.9% (inactive)
20,Cc1noc(C)c1CSc1nnc2ccc3ccccc3n12,4.4% (inactive)
21,CCOc1ccccc1N(CC(=O)Nc1ccccc1C(=O)OC)S(C)(=O)=O,6.7% (inactive)
22,Cn1cccc1C(=O)Nc1nccs1,2.9% (inactive)
23,CC1CC(c2ccccc2)n2nc(NC(=O)c3cccs3)nc2N1 (stereo not drawn),0.9% (inactive)

row,Compound,inhibition
1,O=C(Cc1ccc(-n2c(=O)[nH]c3ccccc3c2=O)cc1)N1CCN(c2cccc(Cl)c2)CC1,57.5% (active)
2,CNC(=O)Nc1cc(C(C)(C)C)no1,7.8% (inactive)
3,COc1cccc(N(CC(=O)N2CCc3ccccc3C2)S(C)(=O)=O)c1,14.5% (inactive)
4,COc1ccc(C(=O)NC(=S)NNC(=O)CCc2ccccc2)cc1,33.8% (inactive)
5,Cc1cc(O)cc(O)c1C(=O)Cc1cnn(-c2ccccc2)c1,63.4% (active)
6,O=C(CS(=O)(=O)Cc1ccccc1)Nc1cccnc1,-3.4% (inactive)
7,Cc1cc(C(=O)Nc2ccccc2N2CCOCC2)c2ccccc2n1,58.2% (active)
8,Cc1ccc(-c2nc3ccccc3[nH]2)cc1N,40.6% (inactive)
9,CC(=O)c1cc(NC(=O)c2ccccc2)c(=O)oc1/C=C/N(C)C,46.8% (inactive)
10,CCOC(=O)CN1CC23C=CC(O2)C(C(=O)Nc2ccc(F)cc2)C3C1=O (stereo not drawn),-21.8% (inactive)
11,Cn1c(=O)cc(SCC(=O)N2CCCC2)c2cc(Cl)ccc21,0.1% (inactive)
12,O=C(/C=C/c1cc2c(cc1Br)OCO2)NCc1ccc(Cl)cc1,-6.4% (inactive)
13,S=C(NCc1cccs1)Nc1ccc(Cl)cc1,53% (active)
14,CCC(C(=O)NCc1ccc(OC)cc1)n1nc(C)n2c(cc3occc32)c1=O (stereo not drawn),82.8% (active)
15,O=C(NCc1cn2ccsc2n1)Nc1ccc(Cl)cc1,13.6% (inactive)
16,O=C(NC(=O)c1ccccc1)NC(=O)c1ccccc1,12.8% (inactive)
17,O=C(CSCc1ccc(Br)cc1)Nc1ccc(S(=O)(=O)N2CCCCCC2)cc1,56.5% (active)
18,CC(=O)Nc1ccc(N2C(=O)C3C4CC(=O)C(c5ccccc54)C3C2=O)cc1 (stereo not drawn),-8.5% (inactive)
19,CCOC(=O)Cn1c(=O)oc2cc(S(=O)(=O)N(C)Cc3ccco3)ccc21,28.8% (inactive)
20,O=C(Nc1ccc2c(c1)OCCO2)c1cnccn1,4.9% (inactive)
21,O=C(COc1cccc(-n2cnnn2)c1)NCCC1=CCCCC1,79.4% (active)
22,O=C(O)c1cc2ccccc2c(=O)s1,-1.7% (inactive)
23,CCOC(=O)c1[nH]cnc1C(=O)NC1CCCCC1,28.5% (inactive)

row,Compound,inhibition
1,Cc1ccccc1CSc1nnc(-c2ccccn2)n1N,-28.8% (inactive)
2,COC(=O)c1cc(NC(=O)CN2CCC(C(N)=O)(N3CCCCC3)CC2)cc(C(=O)OC)c1,13.2% (inactive)
3,CC(=C1C(=O)c2ccccc2C1=O)N1CCN(c2ccccn2)CC1,17.1% (inactive)
4,O=C(O)CCN1C(=O)CC2(CCCCC2)C1=O,11.2% (inactive)
5,Cc1c(C)c2cc3c4c(oc3c(C)c2oc1=O)CCCC4,9.6% (inactive)
6,Cc1c(C(=O)NCC2CCCO2)sc2nc(-c3ccccc3)cn12 (stereo not drawn),28.3% (inactive)
7,Cc1cc(NC(=O)CS(=O)(=O)c2cn(C)c3ccccc23)no1,-20.5% (inactive)
8,CCOC(=O)CSc1nnc(NC(=O)c2cccc(S(=O)(=O)N3CCCC3)c2)s1,14.4% (inactive)
9,N#C/C(=C1\CCCN1)c1nc(-c2ccccc2)cs1,40.4% (inactive)
10,CC(=O)c1ccc(Cc2ncc(C(F)(F)F)cc2Cl)s1,-2.6% (inactive)
11,O=C(Nc1ccncc1)c1cc2ccccc2o1,86% (active)
12,COc1cc(-c2nc(-c3ccncc3)no2)cc(OC)c1OC,76.6% (active)
13,O=C(NC1CCCCC1)N1CCc2[nH]c3ccccc3c2C1,27.9% (inactive)
14,O=C(CSc1nc2ccccc2[nH]1)c1cccs1,29.8% (inactive)
15,CCCCn1c(CN2CCN(CCO)CC2)nc2ccccc21,1.5% (inactive)
16,CC1(C)CC(=O)C2=C(C1)NCN(CCCN1CCOCC1)C2,3.8% (inactive)
17,C=CCOC(=O)C1=C(C)NC(C)=C(C(=O)OCC=C)C1c1cccs1,96.8% (active)
18,Cc1ccc(F)cc1NC(=O)c1ccc2c(c1)OCO2,5.7% (inactive)
19,CCOc1ccc(NC(=O)CCS(=O)(=O)c2ccc3c(c2)CCCN3C(=O)CC)cc1,-0.4% (inactive)
20,COc1ccc(CCN2C(=O)c3[nH]nc(-c4ccccc4O)c3C2c2ccc(C)cc2)cc1OC (stereo not drawn),58% (active)
21,O=C1c2oc3ccc(Br)cc3c(=O)c2C(c2cccc(F)c2)N1CCO (stereo not drawn),23.9% (inactive)
22,CNC(=O)c1c(NC(NC(=O)c2ccco2)C(=O)c2ccc(Cl)cc2)sc2c1CCCC2 (stereo not drawn),46.5% (inactive)
